The whole screen tested about 420,000 compounds, of which about 50,000 (12%) were called active. Roughly 26% stayed inconclusive and do not appear here. The list comes from a sample in which actives are over-represented; it also holds similar structures and randomly drawn compounds. Values without a mark were called inactive. Calls follow the shape of the dose curve; as a rule, active = well fitted inhibition curve with a large enough effect; inconclusive = small, poorly fitted or top-dose-only effect; inactive = flat fitted curve, though single readings scatter.
Experiment: qHTS for Inhibitors of human tyrosyl-DNA phosphodiesterase 1 (TDP1): qHTS in cells in presence of CPT; also: nearly all actives have a fitted effect of over 55% in size
Details: chicken DT40 Tdp1-/-;hTDP1 cells + 20 nM CPT, ATP luminescence, 48 h; series mostly up to 46.2 µM; activity change, negative = growth inhibition: at the top concentration
Summary of the method: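 Chicken DT40 Tdp1-/- cells stably complemented with human TDP1 were seeded at 400 cells/well in medium containing 20 nM camptothecin, exposed to pin-transferred compounds, and grown at 37 °C for at least 48 hr. Viability was read as ATP luminescence.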
% is scaled to controls: 0 for no effect and ±100 for the full control effect; potency is read from the fitted curve at half-maximal effect.

Row | SMILES | activity change, negative = growth inhibition | Potency
1 | COC(=O)c1ccc(COC(=O)CNC(=O)c2cccc(OC)c2)o1 | 1.46% | –
2 | O=C(NN1CCOCC1)c1cccc(F)c1 | 5.06% | –
3 | CC1CCCCC1NC(=O)COc1ccc(C#N)cc1 (configuration not stated) | -13.3% | –
4 | CC1CCC(N2CC(=O)N(CCC3=CCCCC3)C(c3ccc(F)cc3)C2=O)CC1 (configuration not stated) | – | 13 µM (active)
5 | CC12CCC(C(=O)N3CCN(c4ncccn4)CC3)(c3nc4ccccc4nc31)C2(C)C (configuration not stated) | -11.1% | –
6 | Cc1cccc(-n2ncc3c(=O)[nH]c(SCC(=O)Nc4cc(C)on4)nc32)c1 | -28.7% | –
7 | CC(NC(=O)C(=O)N/N=C/c1ccc(Cl)cc1)c1ccccc1 (configuration not stated) | -6.61% | –
8 | CCC1(C2CCN(Cc3cccnc3)CC2)NC(=O)N(CC2COc3ccccc3O2)C1=O (configuration not stated) | -5.78% [at 9.04 µM] | –
9 | Cc1cc(C)cc(NC(=O)N(C)Cc2ccccc2)c1 | -0.4% | –
10 | Cc1cccc(Cn2cnc3c(N)c(C)c(C)cc32)c1 | -21.5% | –
11 | CCc1nccn1S(=O)(=O)c1cc(Br)ccc1Br | -16.5% | –
12 | Cc1nn(CCOc2ccccc2)c(=O)n1-c1ccccc1F | -4.12% | –
13 | CC(=O)C1C(c2ccc(Cl)cc2)c2c(n[nH]c2C)CC1(C)O (configuration not stated) | -7.41% | –
14 | O=C1CCC(C(=O)OCC(=O)Nc2ccc(OC(F)F)cc2)=NN1 | 3.87% | –
15 | CCCCc1c(-c2ccc(Br)cc2)ncn1CCc1ccccc1OC | – | 1.3 µM (active)
16 | Cc1ccc(C(=O)N/C(=C\c2cn(S(=O)(=O)N(C)C)c3ccccc23)C(=O)N2CCCC2)cc1 | -15.4% | –
17 | O=C(NC(=S)Nc1ncccn1)c1ccccc1Br | -26.7% | –
18 | CCCCCn1nnnc1-c1nc2cc3ccccc3cc2[nH]c1=O | – | 4.11 µM (active)
19 | COCCN1CCN(C(=O)c2sc3ncnc(NCC4CCCO4)c3c2C)CC1 (configuration not stated) | 6.09% | –
20 | CCOCCn1ccc2c(OCC(=O)NCc3ccc(C)cc3)cccc2c1=O | -21.4% | –
21 | CC(=O)c1ccc(N2CCN(C(=O)CCc3ccccc3)CC2)cc1 | -20.4% | –
22 | O=S(=O)(c1cccc(-c2nnc3n2CCCCC3)c1)N1CCOCC1 | -17.9% | –
23 | COC(=O)N/N=C/c1c[n+]([O-])c2ccccc2[n+]1[O-] | -9.69% | –
24 | CC(C)NC(=O)Nc1ccc2c(c1)C(=O)N([C@H](C)CO)C[C@H](C)[C@@H](CN(C)Cc1ccc(C(F)(F)F)cc1)OCCCC[C@@H](C)O2 | – | 13 µM (active)
25 | Nc1nc(-c2ccccc2)cc(-c2ccccc2)n1 | – | 16.4 µM (active)
26 | Cc1ccc(-c2nc(=N)sn2Cc2ccccc2)cc1 | – | 4.47 µM (active)

Row | SMILES | activity change, negative = growth inhibition | Potency
27 | O=C(NCCc1ccc2c(c1)OCCO2)c1cc2ccccc2o1 | – | 16.4 µM (active)
28 | O=C(Nc1nnc(Cc2ccccc2)s1)c1cnccn1 | -5.61% | –
29 | c1ccc2cc(C3=NCCN3)ccc2c1 | 4.03% | –
30 | CC(C)(C)OC(=O)N1CCN(C(=O)c2[nH]c(C(F)(F)F)nc2-c2ccccc2)CC1 | 15.1% | –
31 | NC(=S)N/N=C/c1coc2cc(Cl)ccc2c1=O | -8.57% | –
32 | CN(C)S(=O)(=O)N1CCC(Oc2cccc(C(=O)NCCCC3CCCC3)c2)CC1 | – | 18.4 µM (active)
33 | CC(=O)c1c(C)[nH]c(C(=O)COc2ccc3c(C)cc(=O)oc3c2)c1C | – | 16.4 µM (active)
34 | CCCn1c(N)c(N(CCOC)C(=O)C2CCCC2)c(=O)[nH]c1=O | -2% | –
35 | O=C(CCc1nc2sc3c(c2c(=O)[nH]1)CCCC3)NCC(=O)Nc1ccccc1Br | 13.3% | –
36 | CCOc1ccc(N2C(=O)Nc3ccccc3C2(O)C(=O)NCc2ccco2)cc1 (configuration not stated) | -10.1% | –
37 | CN(C)S(=O)(=O)c1cccc(C(=O)OCC(=O)N2CCCC2=O)c1 | -12.8% | –
38 | CCC1NC(=O)c2cccnc2-n2c1nc1ccc(C)cc1c2=O (configuration not stated) | -4.75% | –
39 | Cc1ccccc1CNC(=O)CCC(=O)N1Cc2ccccc2Oc2ncccc21 | -15.2% | –
40 | Cc1cc(C)n(-c2ccc(NC(=O)C3CCCCN3C(=O)c3cccs3)cc2)n1 (configuration not stated) | -10.8% | –
41 | CCOC(=O)c1c(C)oc2ccc(N(C(=O)c3ccncc3)S(=O)(=O)c3ccc(CC)cc3)cc12 | – | 5.8 µM (active)
42 | Cc1cc(=O)n2[nH]c(-c3cccc(Cl)c3)cc2n1 | – | 18.4 µM (active)
43 | Cc1ccc2c(Cl)c(C(=O)Nc3nn[nH]n3)sc2c1 | -18.1% | –
44 | COc1cccc(NC(=O)NCCN2CCCCC2)c1 | -17.9% | –
45 | CC(C)[C@H](CO)Nc1nc(Nc2cc(N)cc(Cl)c2)c2ncn(C(C)C)c2n1 | – | 4.73 µM (active)
46 | CCCCn1c(N)c(N(CC(C)C)C(=O)c2ccc(Br)o2)c(=O)[nH]c1=O | -20% | –
47 | Cc1cccc(NC(=O)CCN2CC(C)CC(C)C2)c1 (configuration not stated) | -19.3% | –
48 | CCN1C[C@@H]2[C@@H]3C(=O)N(C)C(=O)[C@@H]3[C@](C)(C1=O)N2C(=O)c1ccccc1 | -2.52% | –
49 | CCOC(=O)/C=c1\s/c(=C\c2ccccc2OC)c(=O)n1CC(=O)N1CCOCC1 | -24.5% | –
50 | CCc1cccc(NC(=S)N(CCN(C)C)C2CCN(C(C)C)CC2)c1 | -24% | –
51 | CCNC(=O)C1CCCN(C(=O)c2cc(F)ccc2C)CC1 (configuration not stated) | -17.5% | –
52 | CCCc1nn2c(=O)cc(CSCC(=O)Nc3cccc(C)c3)nc2s1 | -12.7% | –

Source: PubChem BioAssay AID686979 (National Center for Advancing Translational Sciences (NCATS), 2013)
